Screens as filed in PubChem.
D1 potentiator: human D1 dopamine receptor positive modulation. P21728. potentiation, % at 10 µM. hit rate 0.036% among 360,000. AID 504651. HEK293 TREx D1 cells, calcium flux, dopamine EC20 potentiation; in the data active = potentiation above about 30%; note: 0% is about no effect
GRP78 ERSR act: induces the endoplasmic reticulum stress response in human glioma cells; U87-MG GRP78 promoter luciferase reporter, 16 h; Potency, µM, for the others: top-dose activation, actives largely listed as activators; hit rate 0.02% among 420,000; AID 602332; active = well fitted activation curve with a large enough effect; note: potency is the fitted concentration of half-maximal effect; series mostly up to about 76 µM; % of control where 0% means no effect; nearly all actives have a fitted effect of over 35% in size
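Stably transfected U87-MG human glioma cells carrying a GRP78-based luminescent sensor were seeded at 1000 cells/well, pin-dosed with compounds and incubated 16 h. Luciferase reagent was then added, and end-point luminescence was read after 10 min at room temperature.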
TRHR ag: agonists of human TRH receptor; activation, % at 2 µM; hit rate 0.18% among 360,000; TRHR cells, calcium flux fluo-8, FDSS agonist mode; P34981; note: 0% is about no effect
Target sequence (P34981 whole entry, looked up): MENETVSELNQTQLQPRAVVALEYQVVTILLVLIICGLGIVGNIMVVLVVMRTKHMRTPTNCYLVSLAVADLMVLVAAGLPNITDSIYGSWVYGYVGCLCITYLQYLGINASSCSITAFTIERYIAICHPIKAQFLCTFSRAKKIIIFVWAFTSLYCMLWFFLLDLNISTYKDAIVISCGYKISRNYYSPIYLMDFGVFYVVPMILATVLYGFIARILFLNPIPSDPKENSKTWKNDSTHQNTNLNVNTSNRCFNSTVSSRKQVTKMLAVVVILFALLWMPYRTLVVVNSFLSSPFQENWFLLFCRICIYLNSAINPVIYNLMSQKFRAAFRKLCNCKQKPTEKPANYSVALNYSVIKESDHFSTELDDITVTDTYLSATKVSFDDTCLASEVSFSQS
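Steps: seed TRHR cells overnight; add fluo-8 no-wash Ca dye, RT 30 min–1.5 h; record 10 s baseline; pin-transfer compounds; monitor fluorescence 1 cycle/s for the agonist window. Calcium increases flag candidate agonists.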
D1 antagonist: antagonists of human D1 dopamine receptor; HEK293 TREx D1 cells, calcium flux, dopamine EC80; hits give low values; P21728; activity change, negative = inhibition, % at 10 µM; AID 504652; hit rate 3.2% among 360,000; in the data active = activity change below about -30%; note: % is set by controls: 0 for no effect and ±100 for the full control effect
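After overnight tetracycline induction at 30 C, force-coupled D1 HEK293 cells took up a no-wash calcium dye at room temperature. Compounds were added and monitored 180 s, and the response to EC80 dopamine was then recorded.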
TRHR PAM: allosterically enhances the human TRH receptor | TRHR cells, fluo-8 calcium fluorescence, EC20 TRH enhancement | AID 493056 | hit rate 0.66% among 360,000 | enhancement, % at 2 µM; in the data active = enhancement above about 30%; note: 0% is about no effect
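Enhancer read-out: after compound pinning and an initial kinetic agonist-mode read, an EC20 of TRH (10 nM final) was injected and fluo-8 calcium signal (Ex 480/Em 530) followed at 1 s/cycle for 100 cycles in TRHR-expressing cells.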
D1 agonist: activates the human D1 dopamine receptor; P21728; hit rate 1% among 360,000; AID 504660; HEK293 T-REx D1 cells, calcium flux, agonist mode; activation, % at 2 µM; note: 0% is about no effect
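Inducible HEK293 T-REx D1 cells, force-coupled to calcium signalling, were plated at 4000 cells/well with tetracycline and held overnight at 30 C. After no-wash calcium dye loading, compound-evoked calcium rise over 180 s flagged agonists.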
Numbers without * were called inactive; nt = not tested or not shown. An excerpt weighted towards active compounds, which were near 4% of everything screened. Cut-off read from the data, not from the text of the source, unless noted: active = activation above about 30%; inactive = the rest.

SMILES	D1 potentiator	GRP78 ERSR act	TRHR ag	D1 antagonist	TRHR PAM	D1 agonist
O=C(CN1C(=O)NC2(CCCC2)C1=O)OCc1ccc(Br)cc1	-4	0%	0	-66*	12	1
CC(C)(C)OC(=O)N[C@@H](Cc1ccccc1)c1nnc(SCC(=O)O)o1	-1	-3%	0	9	1	2
CC1CN(C(=O)Nc2ccc(C(=O)NCc3cccc(F)c3)cc2)c2ccccc2S1 (configuration not stated)	4	-2%	0	-43*	4	0
OC(CNCCc1ccc(Cl)cc1)COCc1ccco1 (configuration not stated)	-3	1%	0	-6	2	4
Cc1noc(-c2ccc(-c3noc(-c4ccc(C(F)(F)F)cc4)n3)cc2)n1	1	-5%	0	12	-6	2
CCN(CC)c1ccc2cc(S(=O)(=O)c3ccc(C)cc3)c(=O)oc2c1	2	-3%	0	-3	-1	120*
COC(=O)c1cc(S(=O)(=O)N2CCN(c3ccccc3)CC2)c[nH]1	-9	-5%	1	-4	-2	16
O=C(CN(Cc1ccco1)C(=O)CNS(=O)(=O)c1ccc(Cl)cc1)NCc1ccco1	-1	1%	0	-52*	3	0
CCOc1ccc(NC(=O)CC2C(=O)N(c3ccccc3)C(=O)N2Cc2cccc(OC)c2)cc1 (configuration not stated)	-1	0%	-1	4	2	0
CS(=O)(=O)N1Cc2ccccc2CC1C(=O)O (configuration not stated)	-9	-4%	0	-43*	-1	3
CCOC(=O)c1[nH]ncc1[C@@H]1C[C@H]2CN(Cc3cccc(Cl)c3)C(=O)[C@]23CCCN13	-10	-1%	0	-8	-9	2
CCOCCc1nn2c(=O)cc(COC(=O)c3ccccc3OC)nc2s1	-9	4%	0	-32*	1	0
COC(=O)[C@@H](N)Cc1ccc(O)c(O)c1	-6	0%	1	-53*	-28	-2
Cc1cccc(CSc2nnc(-c3cccs3)n2Cc2ccco2)c1	-9	0%	-2	-36*	-5	9
CCOC(=O)CC(N)c1ccc(OC)cc1 (configuration not stated)	-10	-2%	0	-69*	-7	-2
CCNC(=S)Nc1ccc(N(c2ccccc2)C(C)C)cc1	-8	-3%	0	-1	3	1
Cc1ccc(NC(=O)Cn2nc([N+](=O)[O-])c(Br)c2C)cc1C	-5	-3%	1	-33*	-3	9
c1ccc(CCCCN2C(Nc3ccccc3)=NC[C@@H]2Cc2ccccc2)cc1	-10	-6%	0	9	1	45*
CCOc1ccccc1NC(=O)c1cc2ccc3cccnc3c2[nH]1	-1	3%	-1	-1	32*	4
Cc1ccccc1Nc1c(-c2ccc(N3CCOCC3)cc2)nc2ccccn12	2	0%	0	17	5	-2
COCCNC(=S)N1CCN(c2nc(-c3ccc(F)cc3)cs2)CC1	-16	0%	-1	-34*	-6	3
CC(=O)c1cc(C#N)c(NCc2ccccc2)nc1C	-4	0%	0	-10	15	12
c1ccc(CSCc2cn3ccccc3n2)cc1	-2	-6%	-1	-3	2	0
Cc1ccc2c(CC(=O)OC(C)C(=O)NCc3ccc4c(c3)OCO4)coc2c1 (configuration not stated)	-3	-1%	0	-32*	3	9
O=C(Cc1c[nH]c2ccccc12)NCC(=O)Nc1ccc(F)c(F)c1F	-1	-1%	0	-8	-3	0
SMILES	D1 potentiator	GRP78 ERSR act	TRHR ag	D1 antagonist	TRHR PAM	D1 agonist
CCCCSc1nc(O)cc(=O)n1CC	-2	-1%	2	-9	5	38*
COc1ccc(OCCn2c(=O)sc3ccccc32)cc1	-6	4%	0	0	-1	1
C=CCc1cc(Cl)ccc1OCCNCCOC	-5	-3%	0	-8	-12	19
COc1ccc(CNC(=O)c2cc(C)nc3ccccc23)cc1OC	-7	0%	-1	-13	-1	2
CCN(CC)C(=O)COc1ccc(/C(C)=N/NC(=O)c2ccccc2Br)cc1	-2	-2%	1	-6	4	2
C=CCn1c(SCC(=O)Nc2ccc(NC(=O)c3ccco3)c(OC)c2)nnc1-c1ccncc1	8	-5%	0	3	4	1
COC(=O)c1cc(S(=O)(=O)Nc2nn(C)c3ccccc23)oc1C	-6	-2%	0	-4	0	0
Cc1ccc(-c2nnn(C/C(N)=N/O)n2)cc1	-2	-3%	4	-39*	36*	6
CCn1c(SCC(=O)Nc2ccc3c(c2)OCO3)nnc1-c1cnccn1	-8	-1%	0	-32*	1	0
Cc1ccc(NC(=O)c2cccc(N3CCCS3(=O)=O)c2)cc1C	-4	2%	0	-5	10	1
COc1ccc(CC2(CO)CCN(Cc3cccnc3)CC2)cc1	11	-4%	-1	10	9	3
CC1=C(C(=O)N2CCN(c3ccc(Cl)cc3)CC2)C2(CCC(C)CC2)OC1=O (configuration not stated)	6	nt	-1	6	50*	2
O=C(c1cc(C(F)(F)F)cc(C(F)(F)F)c1)N1CCC[C@@]2(CCN(Cc3ccccc3)C2)C1	nt	-2%	nt	nt	nt	nt
COc1cc(C2C3CN(C)CC=C3C(C#N)=C(N)C2(C#N)C#N)ccc1OC(C)C (configuration not stated)	-16	-7%	2	-50*	2	4
CN(C)CCCN(C(=O)CCc1ccccc1)c1nc2c(F)cccc2s1	-13	-7%	15	3	-3	35*
C/C(=N/NC(=O)C1CCCN1C(=O)c1ccc([N+](=O)[O-])cc1)c1ccc(Br)cc1 (configuration not stated)	-4	-2%	1	-8	35*	2
COc1cc(NC(=O)c2cc(-c3cccc(O)c3)on2)cc(OC)c1OC	-3	-6%	0	0	-2	0
Cc1c(CC(=O)N2CCCCC2)c(=O)oc2cc3occ(C(C)(C)C)c3cc12	5	0%	0	-10	4	-1
